± gives the standard deviation of the averaged measurements.
Tests used:
Conditions in all cases: concentration: 10 µM; 24 h
[1] = system: HCC1569; test: cell number relative to DMSO (% of DMSO); higher = more cells (less growth inhibition / toxicity)
Procedure, shortened: (§1)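 After 24 h at 37 °C with compounds at 10 µM, in triplicate, HCC1569 and TDF cells were fixed with 3.7% formaldehyde. Immunostaining used a rabbit anti-H1.0 antibody and an AlexaFluor 647 secondary, with DAPI, and six fields per well were imaged at ×10. H1.0 nuclear intensity or cell number is presented as percent of the plate control, from the median of replicates, with HCC1569 values smoothed for positional effects.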

[2] = system: TDF; test: as above
Procedure, shortened: as §1

[3] = system: TDF; test: H1.0 immunofluorescence intensity relative to DMSO (% of DMSO); higher = stronger H1.0 induction, active = 120 or more
Procedure, shortened: as §1

[4] = system: HCC1569; test: H1.0 immunofluorescence intensity relative to DMSO (% of DMSO); higher = stronger H1.0 induction, active = 140 or more
Procedure, shortened: as §1
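For H1.0 immunofluorescence intensity relative to DMSO in this document: TDF is a line of transformed human dermal fibroblasts of mesenchymal origin.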
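For cell number relative to DMSO in this document: TDF denotes transformed human dermal fibroblasts of mesenchymal origin.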

Structure (SMILES): O=c1c2ccccc2[nH]c(=S)n1CCN1CCC(=C(c2ccc(F)cc2)c2ccc(F)cc2)CC1 [Diacylglycerol Kinase Inhibitor II]
- cell number [1]: 105 ± 1.1
- cell number [2]: 93.8 ± 1.5
- H1.0 immunofluorescence intensity [3]: 93.9 (inactive)
- H1.0 immunofluorescence intensity [4]: 94.1 (inactive)

Structure (SMILES): COc1cc2c[n+](C)c3c4cc5c(cc4ccc3c2cc1OC)OCO5.[Cl-]
- cell number [1]: 85.3
- cell number [2]: 34.7
- H1.0 immunofluorescence intensity [3]: 138 (active)
- H1.0 immunofluorescence intensity [4]: 106 (inactive)

Structure (SMILES): O=c1onc2n1-c1cc(Br)ccc1OC2
- cell number [1]: 97.4
- cell number [2]: 104
- H1.0 immunofluorescence intensity [3]: 94 (inactive)
- H1.0 immunofluorescence intensity [4]: 96 (inactive)

Structure (SMILES): CCCCCCCCC=CCCCCCCCCCCC(=O)O [12(Z) Heneicosenoic acid]
- cell number [1]: 103
- cell number [2]: 98
- H1.0 immunofluorescence intensity [3]: 95.5 (inactive)
- H1.0 immunofluorescence intensity [4]: 115 (inactive)

Structure (SMILES): C[N+](C)(CCCCCC[N+](C)(C)CCCN1C(=O)c2cccc3cccc(c23)C1=O)CCCN1C(=O)c2cccc3cccc(c23)C1=O.[Br-].[Br-]
- cell number [1]: 100
- cell number [2]: 101
- H1.0 immunofluorescence intensity [3]: 97.2 (inactive)
- H1.0 immunofluorescence intensity [4]: 108 (inactive)

Structure (SMILES): CCCCCCCCCC(=O)NC(CN1CCOCC1)C(O)c1ccccc1 (racemic)
- cell number [1]: 99.8
- cell number [2]: 93.9
- H1.0 immunofluorescence intensity [3]: 96.7 (inactive)
- H1.0 immunofluorescence intensity [4]: 106 (inactive)

Structure (SMILES): O=NN(CCCl)C(=O)NC1CCCCC1 [Lomustine]
- cell number [1]: 104
- cell number [2]: 85
- H1.0 immunofluorescence intensity [3]: 102 (inactive)
- H1.0 immunofluorescence intensity [4]: 99.7 (inactive)

Structure (SMILES): c1cc(-c2sc(-c3ccncc3)c(-c3ccncc3)c2-c2ccncc2)ccn1 [4-[3,4,5-tri(4-pyridinyl)-2-thienyl]pyridine]
- cell number [1]: 98.5
- cell number [2]: 95.1
- H1.0 immunofluorescence intensity [3]: 98 (inactive)
- H1.0 immunofluorescence intensity [4]: 98.9 (inactive)

Structure (SMILES): Br.CCSC(=N)N [S-Ethylisothiourea hydrobromide]
- cell number [1]: 102
- cell number [2]: 109
- H1.0 immunofluorescence intensity [3]: 97.1 (inactive)
- H1.0 immunofluorescence intensity [4]: 88 (inactive)

Structure (SMILES): CC(=O)N1CCN(C(=O)/C=C/c2ccc(Sc3ccccc3C(C)C)c([N+](=O)[O-])c2)CC1
- cell number [1]: 82.5
- cell number [2]: 86.4
- H1.0 immunofluorescence intensity [3]: 103 (inactive)
- H1.0 immunofluorescence intensity [4]: 123 (inactive)

Structure (SMILES): N[C@@H](COP(=O)(O)O)C(=O)O [O-Phospho-L-serine]
- cell number [1]: 99.1
- cell number [2]: 101
- H1.0 immunofluorescence intensity [3]: 94.9 (inactive)
- H1.0 immunofluorescence intensity [4]: 96.7 (inactive)

Structure (SMILES): CCOC(=O)C1=C(C)NC(C)=C(C(=O)OC)C1c1cccc([N+](=O)[O-])c1 (stereo unspecified) [Nitrendipine]
- cell number [1]: 97.8 ± 5.5
- cell number [2]: 101 ± 10
- H1.0 immunofluorescence intensity [3]: 101 (inactive)
- H1.0 immunofluorescence intensity [4]: 122 (inactive)

Structure (SMILES): Cl.FC(F)(F)c1cc(COC2CCCNC2c2ccccc2)cc(C(F)(F)F)c1 [L-733,060 hydrochloride]
- cell number [1]: 91.2
- cell number [2]: 91.3
- H1.0 immunofluorescence intensity [3]: 108 (inactive)
- H1.0 immunofluorescence intensity [4]: 118 (inactive)

Structure (SMILES): NC(CO)(CO)CO.O=C(c1ccccc1)c1ccc2n1CCC2C(=O)O (stereo unspecified) [Ketorolac tris salt]
- cell number [1]: 101
- cell number [2]: 111
- H1.0 immunofluorescence intensity [3]: 94.5 (inactive)
- H1.0 immunofluorescence intensity [4]: 94.1 (inactive)

Structure (SMILES): CC(=O)NC(CSCC=C(C)CCC=C(C)CCC=C(C)CCC=C(C)C)C(=O)O (stereo unspecified)
- cell number [1]: 102
- cell number [2]: 98.3
- H1.0 immunofluorescence intensity [3]: 105 (inactive)
- H1.0 immunofluorescence intensity [4]: 95.9 (inactive)

Structure (SMILES): CN(CC=CC#CC(C)(C)C)Cc1cccc2ccccc12.Cl
- cell number [1]: 96.4
- cell number [2]: 105
- H1.0 immunofluorescence intensity [3]: 101 (inactive)
- H1.0 immunofluorescence intensity [4]: 98.4 (inactive)

Structure (SMILES): c1ccc2c(CC3=NCCN3)cccc2c1 [Naphazoline]
- cell number [1]: 99.4
- cell number [2]: 102
- H1.0 immunofluorescence intensity [3]: 98 (inactive)
- H1.0 immunofluorescence intensity [4]: 113 (inactive)

Structure (SMILES): CCCCCCCCCCCCCCCC(=O)NCCO [Palmitoylethanolamide]
- cell number [1]: 104
- cell number [2]: 101
- H1.0 immunofluorescence intensity [3]: 92.4 (inactive)
- H1.0 immunofluorescence intensity [4]: 90.6 (inactive)

Structure (SMILES): CC(CN1c2ccccc2Sc2ccccc21)N(C)C.Cl (stereo unspecified) [Promethazine hydrochloride]
- cell number [1]: 105
- cell number [2]: 96.9
- H1.0 immunofluorescence intensity [3]: 109 (inactive)
- H1.0 immunofluorescence intensity [4]: 106 (inactive)

Structure (SMILES): O=C1CCN(c2ccccc2)N1 [Phenidone]
- cell number [1]: 106
- cell number [2]: 97.6
- H1.0 immunofluorescence intensity [3]: 92.2 (inactive)
- H1.0 immunofluorescence intensity [4]: 98.8 (inactive)

Structure (SMILES): COC1C(OC(=O)C=CC=CC=CC=CC(=O)O)CCC2(CO2)C1C1(C)OC1CC=C(C)C (stereo unspecified) [Fumagillin]
- cell number [1]: 104 ± 1.1
- cell number [2]: 98.7 ± 8.4
- H1.0 immunofluorescence intensity [3]: 98.9 (inactive)
- H1.0 immunofluorescence intensity [4]: 91.2 (inactive)

Structure (SMILES): Cc1nc(N)sc1-c1ccnc(Nc2ccc(N3CCOCC3)cc2)n1
- cell number [1]: 62.2
- cell number [2]: 42.5
- H1.0 immunofluorescence intensity [3]: 105 (inactive)
- H1.0 immunofluorescence intensity [4]: 99.1 (inactive)

Structure (SMILES): Cc1ccc(S(=O)(=O)NC(=O)NN2CC3CCCC3C2)cc1 (stereo unspecified) [Gliclazide]
- cell number [1]: 101
- cell number [2]: 106
- H1.0 immunofluorescence intensity [3]: 89 (inactive)
- H1.0 immunofluorescence intensity [4]: 114 (inactive)

Structure (SMILES): CCCCCC(=O)C=CC=CCCCCCCCC(=O)O [13-Ketooctadecadienoioc acid]
- cell number [1]: 99.9
- cell number [2]: 97.6
- H1.0 immunofluorescence intensity [3]: 95.9 (inactive)
- H1.0 immunofluorescence intensity [4]: 103 (inactive)
